PubChem BioAssay AID1159580 (chemical genetic matrix, 2015)
Where “and” joins values, the source holds several entries; their conditions need not be identical. Equal entries are not always repeated. Hit rate of the full screen: of about 5,500 compounds, about 2,000 (36%) were called active. Inconclusive results (about 18%) are left out. No stated cut-off is given here; in the data, active means normalized growth mostly below about 0.91 (no sharp cut-off); inconclusive means no clear call, values can overlap the other calls; inactive means mostly above about 0.92. The list shows a part of the results.

Assay: chemical genetic growth profiling, strain panel (AID 1159580);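 further: tested at 20 µM; growth read once vehicle control cultures reached saturation at 30 °C; 1 = growth at the plate median or of vehicle wells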
Conditions: S. cerevisiae deletion strains, growth OD

Measured: normalized growth

O=C1C=C(O)c2ccccc2C1=O
inactive: locus YAL013W, strain DEP1, stronger effect = lower value 0.969 | locus YAL026C, strain drs2, stronger effect = lower value 0.938 | locus YAL030W, strain snc1, stronger effect = lower value 0.959 | locus YBL061C, strain skt5, stronger effect = lower value 0.956 | locus YBR009C, strain hhf1, stronger effect = lower value 0.948 | locus YBR021W, strain FUR4, stronger effect = lower value 1.05 | locus YBR023C, strain chs3, stronger effect = lower value 0.95 | locus YBR171W, strain sec66, stronger effect = lower value 0.952 | locus YBR229C, strain ROT2, stronger effect = lower value 0.979 | locus YBR231C, strain swc5, stronger effect = lower value 0.932 | locus YBR279W, strain paf1, stronger effect = lower value 0.953 | locus YCL011C, strain gbp2, stronger effect = lower value 0.925 | locus YCL016C, strain dcc1, stronger effect = lower value 0.95 | locus YCL029C, strain bik1, stronger effect = lower value 0.971 | locus YCL061C, strain MRC1, stronger effect = lower value 0.93 | locus YCL069W, strain vba3, stronger effect = lower value 0.963 | locus YCR088W, strain abp1, stronger effect = lower value 0.934 | locus YDL005C, strain med2, stronger effect = lower value 0.947 | locus YDL035C, strain GPR1, stronger effect = lower value 1.01 | locus YDL040C, strain nat1, stronger effect = lower value 0.966 | locus YDL074C, strain BRE1, stronger effect = lower value 1.03 | locus YDL101C, strain DUN1, stronger effect = lower value 0.971 | locus YDL134C, strain PPH21, stronger effect = lower value 0.968 | locus YDL185W, strain tfp1, stronger effect = lower value 0.907 | locus YDL192W, strain arf1, stronger effect = lower value 0.958 | locus YDR001C, strain nth1, stronger effect = lower value 0.944 | locus YDR069C, strain doa4, stronger effect = lower value 0.912 | locus YDR101C, strain arx1, stronger effect = lower value 0.978 | locus YDR150W, strain NUM1, stronger effect = lower value 0.972 | locus YDR162C, strain NBP2, stronger effect = lower value 0.882 | locus YDR195W, strain ref2 0.995 | locus YDR297W, strain sur2, stronger effect = lower value 0.931 | locus YDR318W, strain mcm21, stronger effect = lower value 0.928 | locus YDR335W, strain msn5, stronger effect = lower value 0.94 | locus YDR388W, stronger effect = lower value 0.966 | locus YDR392W, strain spt3, stronger effect = lower value 0.796 | locus YDR502C, strain sam2, stronger effect = lower value 0.941 | locus YEL003W, strain gim4, stronger effect = lower value 0.925 | locus YEL037C, strain rad23, stronger effect = lower value 0.944 | locus YEL061C, strain CIN8 (second series), stronger effect = lower value 0.948 | locus YEL061C, strain CIN8, stronger effect = lower value 0.966 | locus YER015W, strain faa2, stronger effect = lower value 0.94 | locus YER016W, strain bim1, stronger effect = lower value 0.957 | locus YER110C, stronger effect = lower value 0.955 | locus YER111C, strain swi4, stronger effect = lower value 0.965 | locus YER155C, strain BEM2 (second series), stronger effect = lower value 0.954 | locus YER155C, strain BEM2, stronger effect = lower value 0.957 | locus YER167W, strain BCK2, stronger effect = lower value 0.98 | locus YGL078C, strain dbp3, stronger effect = lower value 1.01 | locus YGL086W, strain mad1, stronger effect = lower value 0.976 | locus YGL167C, strain pmr1, stronger effect = lower value 0.948 | locus YGL173C, strain kem1, stronger effect = lower value 0.942 | locus YGL227W, strain vid30, stronger effect = lower value 0.977 | locus YGL240W, strain doc1, stronger effect = lower value 0.89 | locus YGL248W, strain PDE1, stronger effect = lower value 0.966 | locus YGL253W, strain hxk2, stronger effect = lower value 0.924 | locus YGR078C, strain PAC10, stronger effect = lower value 0.963 | locus YGR135W, strain pre9, stronger effect = lower value 0.973 | locus YGR252W, strain gcn5, stronger effect = lower value 1.03 | locus YHR013C, strain ard1, stronger effect = lower value 0.963 | locus YHR027C, strain rpn1, stronger effect = lower value 0.935 | locus YHR030C, strain SLT2, stronger effect = lower value 0.963 and 0.867 | locus YHR079C, strain IRE1 (second series), stronger effect = lower value 0.981 | locus YHR094C, strain hxt1, stronger effect = lower value 1 | locus YHR129C, strain ARP1, stronger effect = lower value 0.988 | locus YHR142W, strain chs7, stronger effect = lower value 0.93 | locus YHR200W, strain rpn10, stronger effect = lower value 0.962 | locus YIL066C, strain RNR3, stronger effect = lower value 0.972 | locus YIL073C, strain SPO22, stronger effect = lower value 0.992 | locus YIL125W, strain kgd1, stronger effect = lower value 0.962 | locus YIR030C, strain dcg1, stronger effect = lower value 0.972 | locus YJL092W, strain hpr5, stronger effect = lower value 0.934 | locus YJL095W, strain BCK1 (second series), stronger effect = lower value 0.931 | locus YJL095W, strain BCK1, stronger effect = lower value 0.949 and 0.923 | locus YJL115W, strain asf1, stronger effect = lower value 0.938 | locus YJL129C, strain trk1, stronger effect = lower value 0.967 | locus YJL134W, strain LCB3, stronger effect = lower value 0.967 | locus YJL154C, strain vps35, stronger effect = lower value 0.933 | locus YJL166W, strain qcr8, stronger effect = lower value 0.92 | locus YJL168C, strain set2, stronger effect = lower value 0.955 | locus YJL187C, strain SWE1 (second series), stronger effect = lower value 0.957 | locus YJL187C, strain SWE1, stronger effect = lower value 0.946
active: locus YAL021C, strain ccr4, stronger effect = lower value 0.905 | locus YDR137W, strain rgp1, stronger effect = lower value 0.683 | locus YDR159W, strain sac3, stronger effect = lower value 0.802 | locus YDR334W, strain swr1, stronger effect = lower value 0.884 | locus YFR010W, strain ubp6, stronger effect = lower value 0.896 | locus YHR079C, strain IRE1, stronger effect = lower value 0.774 | locus YJL164C, strain tpk1, stronger effect = lower value 0.913
